Measurements: PubChem BioAssay (EPA / NIEHS)
Records with an inconclusive call do not appear. The source holds several records for some structures; these can differ, active in one and inactive in another. Active and inactive are the calls of the source. The calls were made as follows, unless noted: active = hit-call score of the fitted dose curve at least 0.9, where 1 is the maximum; inactive = score below 0.9.

Tests used:
[1] = target: human RAR-related Orphan Receptor gamma (RORg), RORC (gene 6097) (UniProt P51449); experiment: ATG_RORg_TRANS: Attagene TRANS-FACTORIAL HepG2 Assay for human RAR-related Orphan Receptor gamma (RORg) (AID 2283011; active = hit-call score of the fitted dose curve at least 0.9, where 1 is the maximum)
Sequence of human RAR-related Orphan Receptor gamma (RORg), RORC (gene 6097) (P51449 whole entry, looked up, the tested form may be a part): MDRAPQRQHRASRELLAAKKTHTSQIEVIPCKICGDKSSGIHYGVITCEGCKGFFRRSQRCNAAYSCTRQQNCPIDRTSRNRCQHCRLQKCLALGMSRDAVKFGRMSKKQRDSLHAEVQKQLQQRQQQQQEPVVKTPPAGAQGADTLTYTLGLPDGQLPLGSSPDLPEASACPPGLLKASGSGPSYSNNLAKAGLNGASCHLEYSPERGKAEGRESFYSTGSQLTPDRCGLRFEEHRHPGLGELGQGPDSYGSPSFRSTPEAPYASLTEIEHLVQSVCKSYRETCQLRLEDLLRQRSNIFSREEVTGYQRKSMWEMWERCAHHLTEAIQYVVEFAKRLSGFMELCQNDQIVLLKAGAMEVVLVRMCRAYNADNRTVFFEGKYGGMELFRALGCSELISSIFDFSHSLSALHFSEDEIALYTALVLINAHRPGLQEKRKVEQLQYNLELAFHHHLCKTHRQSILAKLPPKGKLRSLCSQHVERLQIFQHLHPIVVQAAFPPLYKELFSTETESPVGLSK
Outline: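 Transient MRTU transfection of HepG2 (TRANS format, exogenous NR-Gal4 chimera). 24 h dosing. Total RNA → oligo(dT) RT → PCR → 6-FAM labelling → HpaI cut → CE. Gain vs DMSO.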

[2] = target: human Retinoid X Receptor beta (RXRb), RXRB (gene 6257) (UniProt P28702); experiment: ATG_RXRb_TRANS: Attagene TRANS-FACTORIAL HepG2 Assay for human Retinoid X Receptor beta (RXRb) (AID 2283013; active = hit-call score of the fitted dose curve at least 0.9, where 1 is the maximum)
Sequence of human Retinoid X Receptor beta (RXRb), RXRB (gene 6257) (P28702 whole entry, looked up, the tested form may be a part): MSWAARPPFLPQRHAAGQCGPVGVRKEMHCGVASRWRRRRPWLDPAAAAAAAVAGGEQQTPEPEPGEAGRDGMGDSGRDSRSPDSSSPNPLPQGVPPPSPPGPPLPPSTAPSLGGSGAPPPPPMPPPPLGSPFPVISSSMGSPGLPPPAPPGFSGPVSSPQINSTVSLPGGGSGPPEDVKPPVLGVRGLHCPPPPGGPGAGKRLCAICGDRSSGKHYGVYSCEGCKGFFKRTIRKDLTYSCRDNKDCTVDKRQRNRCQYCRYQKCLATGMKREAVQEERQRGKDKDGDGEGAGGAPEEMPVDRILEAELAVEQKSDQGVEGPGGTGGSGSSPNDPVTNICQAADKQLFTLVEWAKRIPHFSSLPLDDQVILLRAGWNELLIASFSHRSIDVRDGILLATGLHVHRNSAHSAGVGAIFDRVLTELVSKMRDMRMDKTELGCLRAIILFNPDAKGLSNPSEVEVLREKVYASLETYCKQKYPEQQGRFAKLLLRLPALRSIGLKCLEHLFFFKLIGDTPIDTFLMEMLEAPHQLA
Outline: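 After a 24 h incubation with test chemical, transfected HepG2 cells carrying NR-Gal4 fusions and GAL4-UAS reporter transcription units yield RNA whose reporter cDNA is FAM-labelled, HpaI-cut and sized by capillary electrophoresis; increases over DMSO are scored.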

[3] = read-out: E-selectin (Homo sapiens) (UniProt P16581); experiment: BSK_3C_Eselectin: BioMAP Diversity Plus: 3C Assay for Eselectin Biomarker Activity (AID 2283015); conditions: primary human endothelial cells (HUVEC); actives raise or lower the signal
Outline: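 HUVEC, 3C stimulation; compound exposure 24 h; E-selectin by ELISA; gain- or loss-of-signal fitted bidirectionally vs DMSO baseline.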

[4] = read-out: Interleukin-1 alpha (IL1a), IL1A (gene 3552); experiment: BSK_BE3C_IL1a: BioMAP Diversity Plus: BE3C Assay for Interleukin-1 alpha (IL1a) Biomarker Activity (AID 2283016); conditions: primary human bronchial epithelial cells; actives raise or lower the signal
Outline: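 Measured in human lung primary bronchial epithelial cells: IL-1a by ELISA at 24 h after dosing, with bidirectional fitting against DMSO.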

[5] = read-out: Monocyte Chemoattractant Protein-1 (MCP1), CCL2 (gene 6347); experiment: BSK_3C_MCP1: BioMAP Diversity Plus: 3C Assay for Monocyte Chemoattractant Protein-1 (MCP1) Biomarker Activity (AID 2283017); conditions: primary human endothelial cells (HUVEC); actives raise or lower the signal
Outline: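 HUVEC, 3C system; 24 h chemical exposure; MCP-1 by ELISA; bidirectional curve fit vs DMSO baseline.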

[6] = read-out: Monocyte Chemoattractant Protein-1 (MCP1), CCL2 (gene 6347); experiment: BSK_4H_MCP1: BioMAP Diversity Plus: 4H Assay for Monocyte Chemoattractant Protein-1 (MCP1) Biomarker Activity (AID 2283018); conditions: primary human endothelial cells (HUVEC); actives raise or lower the signal
Outline: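 Primary human umbilical vein endothelium is exposed to chemical for 24 h before MCP-1 is assayed by ELISA. Concentration-response fitted bidirectionally relative to DMSO.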

[7] = read-out: Human Leukocyte Antigen - DR isotype (HLADR), HLA-DRA (gene 3122); experiment: BSK_3C_HLADR: BioMAP Diversity Plus: 3C Assay for Human Leukocyte Antigen - DR isotype (HLADR) Biomarker Activity (AID 2283019); conditions: primary human endothelial cells (HUVEC); actives raise or lower the signal
Outline: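 HUVEC, 3C stimulation, 24 h post-dose; HLA-DR by ELISA; bidirectional curve fit vs DMSO baseline; gain or loss of signal scored.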

[8] = read-out: Interleukin-8 (IL8), CXCL8 (gene 3576); experiment: BSK_3C_IL8: BioMAP Diversity Plus: 3C Assay for Interleukin-8 (IL8) Biomarker Activity (AID 2283020); conditions: primary human endothelial cells (HUVEC); actives raise or lower the signal
Outline: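 Using DMSO-treated wells as the baseline, bidirectional curve fitting was applied to ELISA-measured IL-8 from human umbilical vein endothelial cultures sampled 24 h after compound addition.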

[9] = target: human Vitamin D Receptor (VDR), VDR (gene 7421) (UniProt P11473); experiment: ATG_VDR_TRANS: Attagene TRANS-FACTORIAL HepG2 Assay for human Vitamin D Receptor (VDR) (AID 2283022; active = hit-call score of the fitted dose curve at least 0.9, where 1 is the maximum)
Sequence of human Vitamin D Receptor (VDR), VDR (gene 7421) (P11473 whole entry, looked up, the tested form may be a part): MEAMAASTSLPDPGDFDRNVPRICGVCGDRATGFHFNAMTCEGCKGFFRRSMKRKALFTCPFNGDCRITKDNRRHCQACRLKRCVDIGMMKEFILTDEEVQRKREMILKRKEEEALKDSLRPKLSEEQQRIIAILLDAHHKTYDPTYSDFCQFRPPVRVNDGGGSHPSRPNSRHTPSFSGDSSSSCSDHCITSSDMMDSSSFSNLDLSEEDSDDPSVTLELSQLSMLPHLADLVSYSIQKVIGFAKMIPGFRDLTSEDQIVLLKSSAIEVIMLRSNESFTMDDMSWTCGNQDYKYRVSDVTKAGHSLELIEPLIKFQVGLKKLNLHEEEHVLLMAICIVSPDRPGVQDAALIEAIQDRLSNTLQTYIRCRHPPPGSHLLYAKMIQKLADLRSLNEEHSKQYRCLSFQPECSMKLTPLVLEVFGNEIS
Outline: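 RT-PCR/capillary electrophoresis read-out of reporter mRNA induction in transiently transfected HepG2; 24 h dosing; chimeric NR-Gal4 (TRANS format); gain-of-signal fit against DMSO baseline.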

[10] = BSK_3C_SRB: Viability Assessment in the BioMAP Diversity Plus: 3C Assay (AID 2283023); conditions: primary human endothelial cells (HUVEC);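 also: cells read 24 h after compound dosing; fitted both ways against DMSO so a hit may be signal rise or drop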
Outline: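 HUVEC, 24 h post-dose; 10% TCA fix, 0.1% SRB stain, A560 nm. Bidirectional curve fit vs DMSO negative control.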

[11] = read-out: Matrix Metallopeptidase 1 (MMP1), MMP1 (gene 4312); experiment: BSK_BE3C_MMP1: BioMAP Diversity Plus: BE3C Assay for Matrix Metallopeptidase 1 (MMP1) Biomarker Activity (AID 2283024); conditions: primary human bronchial epithelial cells; actives raise or lower the signal
Outline: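 In this multiplexed primary-cell system, human bronchial epithelium received chemicals for 24 h before an ELISA for MMP1. Values reflect bidirectional fits normalised to the DMSO baseline.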

[12] = BSK_3C_Vis: BioMAP Diversity Plus: 3C Assay for Morphology Visualization (AID 2283025); conditions: primary human endothelial cells (HUVEC);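 also: fitted both ways so gain or loss versus DMSO counts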;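 as to AC50: light microscopy image of cell morphology used as background control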
Outline: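 Light-microscopy morphology readout, 24 h exposure, human primary umbilical vein endothelium; analysed relative to DMSO with bidirectional fitting.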

[13] = read-out: Pselectin, SELP (gene 6403); experiment: BSK_4H_Pselectin: BioMAP Diversity Plus: 4H Assay for Pselectin Biomarker Activity (AID 2283026); conditions: primary human endothelial cells (HUVEC); actives raise or lower the signal
Outline: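 Bidirectional fits against DMSO gave the endpoint. Cells: primary human umbilical vein endothelium, chemical-treated for 24 h before ELISA detection of P-selectin.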

[14] = BSK_4H_SRB: Viability Assessment in the BioMAP Diversity Plus: 4H Assay (AID 2283027); conditions: primary human endothelial cells (HUVEC);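 also: cells exposed to compound for 24 h before staining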;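 as to AC50: curves fitted both ways versus DMSO so AC50 may be loss or gain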
Outline: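 Cytotoxicity readout: sulforhodamine B (0.1%) staining of total protein after 10% TCA fixation, measured at 560 nm in human umbilical vein endothelium at 24 h. DMSO set the baseline; fitting was bidirectional.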

[15] = BSK_BE3C_SRB: Viability Assessment in the BioMAP Diversity Plus: BE3C Assay (AID 2283028); conditions: primary human bronchial epithelial cells;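 as to AC50: fitted both ways so AC50 may mark signal gain or loss versus DMSO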
Outline: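 Primary human bronchial epithelium; chemical dosing, 24 h; 10% TCA fix, 0.1% SRB stain, A560; bidirectional fit vs DMSO baseline.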

[16] = read-out: Thrombomodulin, THBD (gene 7056); experiment: BSK_3C_Thrombomodulin: BioMAP Diversity Plus: 3C Assay for Thrombomodulin Biomarker Activity (AID 2283029); conditions: primary human endothelial cells (HUVEC); actives raise or lower the signal
Outline: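 In a multiplexed primary-cell system, human umbilical vein endothelium received chemical and was assayed 24 h later for thrombomodulin by ELISA. Parallel cultures were SRB-stained (0.1% SRB after 10% TCA fixation, read at 560 nm) to flag cytotoxicity.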

[17] = read-out: Urokinase-type plasminogen activator receptor (uPAR), PLAUR (gene 5329); experiment: BSK_4H_uPAR: BioMAP Diversity Plus: 4H Assay for Urokinase-type plasminogen activator receptor (uPAR) Biomarker Activity (AID 2283030); conditions: primary human endothelial cells (HUVEC); actives raise or lower the signal
Outline: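 HUVEC, 24 h post-dose; uPAR by ELISA; bidirectional fit vs DMSO baseline.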

[18] = target: Retinoic acid receptor RXR-alpha (Homo sapiens) (UniProt P19793); experiment: ATG_RXRa_TRANS: Attagene TRANS-FACTORIAL HepG2 Assay for human Retinoid X Receptor alpha (RXRa) (AID 2283012; active = hit-call score of the fitted dose curve at least 0.9, where 1 is the maximum)
Sequence of Retinoic acid receptor RXR-alpha (Homo sapiens) (P19793 whole entry, looked up, the tested form may be a part): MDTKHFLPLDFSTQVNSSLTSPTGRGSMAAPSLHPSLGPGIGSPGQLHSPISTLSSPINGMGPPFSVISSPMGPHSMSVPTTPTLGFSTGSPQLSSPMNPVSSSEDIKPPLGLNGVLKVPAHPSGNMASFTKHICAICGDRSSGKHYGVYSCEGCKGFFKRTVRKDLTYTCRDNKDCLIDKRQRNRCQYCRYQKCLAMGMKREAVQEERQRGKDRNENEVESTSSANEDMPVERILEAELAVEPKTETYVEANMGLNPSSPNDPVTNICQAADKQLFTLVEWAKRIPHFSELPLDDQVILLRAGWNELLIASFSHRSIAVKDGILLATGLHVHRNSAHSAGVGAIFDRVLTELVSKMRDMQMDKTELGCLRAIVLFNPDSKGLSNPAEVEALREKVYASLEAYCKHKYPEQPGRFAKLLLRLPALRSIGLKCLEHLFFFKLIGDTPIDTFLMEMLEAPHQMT
Outline: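 Chimeric NR-GAL4 trans-activation in HepG2, 24 h treatment; reporter transcripts quantified by fluorescence on capillary electrophoresis, analysed for upward change from DMSO.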

[19] = read-out: Monokine induced gamma interferon (MIG), CXCL9 (gene 4283); experiment: BSK_3C_MIG: BioMAP Diversity Plus: 3C Assay for Monokine induced gamma interferon (MIG) Biomarker Activity (AID 2283021); conditions: primary human endothelial cells (HUVEC); actives raise or lower the signal;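 as to AC50: MIG protein level measured by immunoassay in the treated endothelial cultures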
Outline: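 ELISA-measured MIG in dosed HUVEC 3C cultures at 24 h, analysed by bidirectional fitting with DMSO defining baseline activity.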

Measured: AC50

Sequence of E-selectin (Homo sapiens) (P16581 whole entry, looked up): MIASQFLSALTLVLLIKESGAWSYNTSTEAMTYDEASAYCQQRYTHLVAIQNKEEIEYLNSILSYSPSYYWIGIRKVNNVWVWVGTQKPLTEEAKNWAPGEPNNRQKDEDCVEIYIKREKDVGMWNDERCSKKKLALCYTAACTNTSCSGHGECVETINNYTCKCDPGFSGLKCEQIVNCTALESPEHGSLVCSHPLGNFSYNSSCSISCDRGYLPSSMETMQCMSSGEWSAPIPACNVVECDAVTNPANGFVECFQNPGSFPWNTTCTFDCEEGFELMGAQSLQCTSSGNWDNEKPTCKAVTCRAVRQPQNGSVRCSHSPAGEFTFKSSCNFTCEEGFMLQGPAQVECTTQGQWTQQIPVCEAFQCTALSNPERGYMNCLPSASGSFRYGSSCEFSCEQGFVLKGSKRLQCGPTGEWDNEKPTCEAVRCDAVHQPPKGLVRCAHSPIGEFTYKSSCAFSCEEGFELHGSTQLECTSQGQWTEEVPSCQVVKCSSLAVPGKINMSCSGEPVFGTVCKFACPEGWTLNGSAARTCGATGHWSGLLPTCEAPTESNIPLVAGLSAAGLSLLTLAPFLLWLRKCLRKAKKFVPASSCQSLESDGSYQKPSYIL

O=c1[nH]sc2ccccc12
active: [3] 13.5 µM | [4] 27.7 µM | [5] 11.7 µM | [6] 11.6 µM | [7] 5.39 µM | [8] 14.4 µM | [10] 13.8 µM | [11] 26 µM | [12] 5.31 µM | [13] 5.54 µM | [14] 20 µM | [15] 37.1 µM | [16] 5.42 µM | [17] 20 µM
inactive: [1] | [2] | [9]

NCc1cccc(C2CCN(C(=O)c3ccc(C#Cc4ccccc4F)o3)CC2)c1
active: [3] 35.6 µM | [4] 15 µM | [5] 20.8 µM | [6] 20 µM | [7] 11.3 µM | [8] 23.1 µM | [10] 11 µM | [11] 28.2 µM | [12] 13.3 µM | [13] 13.3 µM | [14] 15.1 µM | [15] 15.4 µM | [16] 12.7 µM | [17] 23.2 µM
inactive: [1] | [18] | [2] | [9]

C[C@]12CC[C@@H]3c4ccc(O)cc4CC[C@H]3[C@@H]1CC[C@H]2O
active: [3] 8.58 µM | [5] 14.3 µM | [7] 21.3 µM | [8] 13 µM | [10] 12.4 µM | [12] 20.7 µM | [14] 9.1 µM | [17] 12.8 µM
inactive: [1] | [18] | [2] | [4] | [6] | [9] | [13] | [15] | [16]

O=C(O)c1ccccc1-n1cc(C(=O)O)c(=O)c2cc(Nc3c(F)cc(F)cc3Cl)c(Cl)cc21
inactive: [1] | [3] | [4] | [5] | [6] | [7] | [8] | [10] | [11] | [12] | [13] | [14] | [15] | [16] | [17]

Clc1cc(Cl)c2c(c1)N=C1CCCCCN1C2
inactive: [1] | [18] | [3] | [4] | [5] | [6] | [7] | [8] | [10] | [11] | [12] | [13] | [14] | [15] | [16] | [17]

Cc1ncc(CO)c(CO)c1O
inactive: [1] | [18] | [2] | [3] | [4] | [5] | [6] | [7] | [8] | [9] | [10] | [11] | [12] | [13] | [14] | [15] | [16] | [17]

Cc1cccc2ccccc12
inactive: [1] | [18] | [2] | [3] | [4] | [5] | [6] | [7] | [8] | [9] | [10] | [11] | [12] | [13] | [14] | [15] | [16] | [17]

CCCC(=O)OCCC(C)C
inactive: [1] | [3] | [4] | [5] | [6] | [7] | [8] | [19] | [9] | [10] | [11] | [12] | [13] | [14] | [15] | [16] | [17]

CC(=O)N1CCN(c2ccc(OC[C@H]3CO[C@](Cn4ccnc4)(c4ccc(Cl)cc4Cl)O3)cc2)CC1
active: [5] 31.9 µM | [6] 26.4 µM | [7] 25.2 µM | [8] 31.3 µM | [10] 29.1 µM | [12] 37.5 µM | [13] 14.8 µM | [14] 29.6 µM | [17] 32.9 µM
inactive: [1] | [3] | [4] | [9] | [11] | [15] | [16]

CCCCCCCC[Si](OCC)(OCC)OCC
active: [2] 26.8 µM | [3] 17.5 µM | [5] 31.2 µM | [6] 29.5 µM | [7] 23.3 µM | [8] 30 µM | [10] 31.4 µM | [14] 32.8 µM | [16] 21 µM | [17] 33.2 µM
inactive: [18] | [2] | [4] | [9] | [12] | [13] | [15]

O=C(O)c1ccccc1C(=O)OCc1ccccc1
inactive: [1] | [18] | [3] | [4] | [5] | [6] | [7] | [8] | [10] | [12] | [13] | [14] | [15] | [16] | [17]

Oc1ccc2ccccc2c1
inactive: [18] | [2] | [3] | [4] | [5] | [6] | [7] | [8] | [19] | [9] | [10] | [12] | [13] | [14] | [15] | [16] | [17]

CC(C)(c1cc(Br)c(O)c(Br)c1)c1cc(Br)c(O)c(Br)c1
inactive: [18] | [2] | [9]
active: [3] 29 µM | [4] 5.72 µM | [5] 29.9 µM | [6] 26.6 µM | [7] 27.2 µM | [8] 31.8 µM | [19] 37.1 µM | [10] 29.6 µM | [12] 37.8 µM | [13] 30.2 µM | [14] 28.7 µM | [15] 5.06 µM | [16] 8.15 µM | [17] 28.9 µM
